# In all, about 220,000 compounds went through this assay and about 930 (0.42%) were called active. For the sample, actives were picked, then their nearest neighbours and some compounds at random. Unmarked numbers belong to inactive results. Cut-off read from the data, not from the text of the source: active = inhibition above about 50%; inactive = the rest.
# Molecular target: Glycoprotein 42 (Epstein-Barr virus (strain AG876)) (UniProt Q1HVG2)
# Assay: Epstein-Barr virus gp42 inhibitors, primary screen, biochemical, uHTS, fluorescence polarization (AID 1085)
# Conditions: Fluorescence polarization binding assay, mP read-out; hits give high values; tested at 21.74 µM
# Glycoprotein 42 (Epstein-Barr virus (strain AG876)), sequence (Q1HVG2 whole entry, looked up): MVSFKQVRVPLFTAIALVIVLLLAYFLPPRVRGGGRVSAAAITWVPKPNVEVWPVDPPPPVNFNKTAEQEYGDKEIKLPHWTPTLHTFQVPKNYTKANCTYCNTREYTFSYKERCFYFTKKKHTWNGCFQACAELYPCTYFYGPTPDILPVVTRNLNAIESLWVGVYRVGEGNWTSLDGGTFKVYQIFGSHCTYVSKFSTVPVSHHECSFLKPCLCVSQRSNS
row,SMILES,inhibition
1,Cc1cc(SCC(=O)NCCN2C(=O)CSC2=O)nc2ccccc12,-6.4%
2,C=CCNc1cnn(-c2ccc(C)cc2)c(=O)c1Cl,15.2%
3,CCCN1CC=C2C(C#N)=C(N)C(C#N)(C#N)C(c3cc(OC)ccc3OC)C2C1 (stereo not drawn),36.5%
4,Cc1cccc(N)c1SC1CCCCC1O (stereo not drawn),-8.15%
5,CC(=O)Nc1cccc(Oc2cc(C#N)c(C#N)cc2N2CCOCC2)c1,-5.04%
6,Cc1nn(C)cc1N1C(=O)c2cccc3c(N)ccc(c23)C1=O,149% (active)
7,COc1ncnc2c1N=C1CC(C)(C)CC(N)=C1S2,81.4% (active)
8,Cc1ccccc1N1C(=O)C(Oc2ccc(Cl)cc2)C1CNCC1CCCO1 (stereo not drawn),-2.06%
9,CCCCN1C(=O)CC(N2CCOCC2)C1=O (stereo not drawn),-40.1%
10,CN1CCc2nc(SC(C(=O)O)c3ccccc3)c(C#N)c(-c3cccs3)c2C1 (stereo not drawn),6.93%
11,O=C(/C=C/Nc1ccc(S(=O)(=O)Nc2cnc3ccccc3n2)cc1)c1cccnc1,0.92%
12,Cc1ccc(C(=O)NNc2ncnc3ccccc23)cc1,-1.4%
13,O=c1[nH]c2c(c(=O)n1Cc1ccccc1)CCC2,-9.97%
14,CCO[C@H]1OC(C(=O)N2CCOCC2)=C[C@@H](c2ccc3c(c2)OCO3)[C@@H]1CCCO,-9.61%
15,O=C(Nc1ccc(N2CCN(C(=O)c3ccccc3)CC2)c(Cl)c1)c1ncn[nH]1,-5.31%
16,O=C(/C=C/c1cn(-c2ccccc2)nc1-c1ccc2c(c1)OCCO2)NCCCN1CCOCC1,-12.9%
17,Brc1ccc(C2=CC(c3ccco3)n3ncnc3N2)cc1 (stereo not drawn),105% (active)
18,Cc1nn(-c2cc(Cl)ccc2N)c(=O)c2ccccc12,-22.9%
19,COc1ccccc1NC(=O)CCSc1nnc(-c2ccc(O)cc2)o1,16.2%
20,C/C(=N/NC(=O)CN1CCN(S(=O)(=O)c2ccc(Br)cc2)CC1)c1ccncc1,-10.4%
21,COc1ccc([N+](=O)[O-])cc1NC(=O)c1ccc(N(Cc2ccccc2C)S(C)(=O)=O)cc1,-6.7%

row,SMILES,inhibition
1,O=c1c2cc3c(=O)n(CC4CCCO4)c(=O)c3cc2c(=O)n1CC1CCCO1 (stereo not drawn),-9.61%
2,Cc1ccc(-c2nnc(SCC(=O)N/N=C/c3cccs3)n2-c2ccc(C)cc2)cc1,-4.61%
3,O=C(COc1ccc(/C=N/NC(=O)c2ccc(O)cc2)cc1)Nc1ccc([N+](=O)[O-])cc1,77.5% (active)
4,CCOC(=O)N1CCN(Cc2nc(Cc3cccc(C(F)(F)F)c3)no2)CC1,5.02%
5,Cc1cc(C(=O)N/N=C/c2ccc(N3CCOCC3)cc2)c(C)o1,-16.3%
6,Cc1sc2nc(CC(N)=O)[nH]c(=O)c2c1-c1ccccc1,-7.12%
7,CC1CN(S(=O)(=O)c2ccc(C(=O)Nc3sccc3C(N)=O)cc2)CC(C)O1 (stereo not drawn),6.08%
8,CCN1CC=C2C(C#N)=C(N)C(C#N)(C#N)[C@H](c3ccoc3)[C@H]2C1,56.6% (active)
9,O=C(Nc1ccc2sc3ccccc3c(=O)c2c1)c1ccccc1Cl,-5.22%
10,CC(=O)NC(NC(=S)Nc1c(C)n(C)n(-c2ccccc2)c1=O)C(Cl)(Cl)Cl (stereo not drawn),-9.48%
11,CN(C(=O)COC(=O)c1cc(-c2ccco2)nc2ccccc12)C1CCS(=O)(=O)C1 (stereo not drawn),95.4% (active)
12,Cc1cccc(N=Nc2c(O)[nH]c3ccc(F)cc23)c1,51.7% (active)
13,O=C1c2ccccc2-c2ncnc3c(N4CCOCC4)cc(N4CCOCC4)c1c23,51.8% (active)
14,COCCOC(=O)c1sc(=S)n(CCOC)c1N,85.3% (active)
15,O=C(Nc1ccc(Cl)cc1)C1c2cccc[n+]2CC(=O)N1Cc1ccc2c(c1)OCO2 (stereo not drawn),-27%
16,CCOC(=O)c1ccc[n+](CC(=O)Nc2ccccc2OC(F)F)c1,-15.4%
17,CCOC(=O)N1CC=C2C(C#N)=C(N)C(C#N)(C#N)[C@H](c3cccs3)[C@H]2C1,6.62%
18,O=S(=O)(c1cccc(C(F)(F)F)c1)N1CCN(c2cnccn2)CC1,-12.8%
19,COc1ccc(-c2nc(CS(=O)CC(=O)N3CCc4ccccc4C3)c(C)o2)cc1 (stereo not drawn),-1.18%
20,COc1cc(/C=N\Nc2nc(-c3cccs3)c(NC(C)=O)s2)ccc1O,-5.81%
21,COC(=O)Cc1nc2ccccc2[nH]1,-12.7%

row,SMILES,inhibition
1,COC(=O)Cn1nc(-c2ccccc2)c2cc(Cl)ccc21,-7.25%
2,COc1ccc2nc(N3CCCC(O)C3)c(C#N)cc2c1 (stereo not drawn),46.9%
3,COc1ccc(NC(=O)Nc2ccc3nsnc3c2)cc1,-9.53%
4,COc1ccc(NC(=O)Cn2c(=O)n(Cc3ccco3)c(=O)c3ccccc32)cc1,-3.89%
5,Cc1cc(C)n2nc(C(=O)N3CCN(Cc4ccc5c(c4)OCO5)CC3)nc2n1,-5.29%
6,COc1ccccc1NC(=O)C[n+]1ccccc1,-3.15%
7,c1ccc(-c2oc3ncnc(N4CCOCC4)c3c2-c2ccccc2)cc1,0.89%
8,COC(=O)CSc1nccc(-c2cccs2)n1,-13.3%
9,Cc1c(-c2cccc(Cl)c2)nc2ccccc2c1C(=O)OCC(=O)N(C)C1CCS(=O)(=O)C1 (stereo not drawn),27.8%
10,N#C/C(=C\C1=C(N2CCOCC2)C(=C\c2ccccc2)/CC1)C(=O)Nc1ccccc1F,154% (active)
11,COC(=O)c1sccc1NN1C(=O)c2ccccc2C1=O,-6.24%
12,CSc1cc(C)n(-c2ccccc2C)c(=S)c1C(C)=O,-23.5%
13,COc1ccc(-c2nc(CS(=O)CC(=O)NCc3cccnc3)c(C)o2)cc1OC (stereo not drawn),-12.1%
14,Cc1oc2c(c1C(=O)N1CCOCC1)C(=O)c1ccccc1C2=O,-10.1%
15,Cc1cc(F)ccc1S(=O)(=O)Nc1ncnc2scc(-c3ccc(F)cc3)c12,9.65%
16,COC(=O)CCSc1cc([N+](=O)[O-])cc2c1c(C1OCCS1)nn2-c1ccccc1 (stereo not drawn),24.1%
17,CCOC(=O)Nc1ccccc1N1C(=O)c2ccccc2C1=O,-16.9%
18,CN(C)c1ccc(Nc2c3c4c(cccc4n(C)c2=O)C(=O)c2ccccc2-3)cc1,51.7% (active)
19,Cc1cccc(OCCNC(=S)NC(=O)c2cccnc2)c1,-11%
20,C(=N\N1CCN(c2ccccn2)CC1)/C1=C(N2CCOCC2)C(=C/c2ccccc2)/CC1,22.4%
21,CC(C)CNC(=O)COC(=O)c1ccccc1OCC(=O)Nc1ccc(Br)cc1,-2.14%

# Reference: PubChem BioAssay AID1085 (Emory University Molecular Libraries Screening Center, 2008)
